The source of these data is PubChem BioAssay.

The nature of experiment [1]: binders of probe aFSTL3 on microarray, primary screen, stem cell growth factor project, biochemical, small-molecule microarray, fluorescence 635/667 (AID 1064).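 Note: measures binding of the biotinylated anti-FSTL3 antibody to printed compounds.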 The note with it: higher = more signal.
Experiment [2] in a line: binders from COS7 lysate, DM2A8 probe, primary screen, torsin A project, cell lysate, small-molecule microarray, fluorescence 635/667 (AID 1065). As to conditions: higher = more signal, COS7 lysate expressing mutant human TOR1A.
A short description of experiment [3]: binders of probe aFGF2 on microarray, primary screen, stem cell growth factor project, biochemical, small-molecule microarray, fluorescence 635/667 (AID 1067).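 Note: measures binding of biotinylated aFGF2 protein to printed compounds on slides; z-score merges feature fluorescence and signal-to-noise across triplicate slides.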 As to conditions: higher = more signal.
The nature of experiment [4]: binders of probe aFGF10 on microarray, primary screen, stem cell growth factor project, biochemical, small-molecule microarray, fluorescence 635/667 (AID 1071).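 Note: score merges 667 nm spot intensity and signal to noise from triplicate slides.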 As to conditions: higher = more signal.
Experiment [5] deals with Neurogenic locus notch homolog protein 2 (Homo sapiens) (UniProt Q04721). Kind of experiment: Notch2 binders on small-molecule microarrays, primary screen, biochemical, small-molecule microarray, 635 nm fluorescence, stem cell growth factors (AID 1073). The note with it: Notch2 binding, higher = more signal.
The target in experiment [6] is Pro-neuregulin-1, membrane-bound isoform (Homo sapiens) (UniProt Q02297). Kind of experiment: NRG1 binders on small-molecule microarrays, primary screen, psychiatric disease protein project, biochemical, small-molecule microarray, fluorescence 635/667 (AID 1075).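 Note: score combines 667 nm spot fluorescence with signal to noise.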 As to conditions: NRG1 binding, 635 nm fluorescence, higher = more signal.
Experiment [7] relates to Neuregulin-1 EGF-like domain. Briefly: binders of neuregulin-1 EGF-like domain, primary screen, biochemical, small-molecule microarray, 635 nm fluorescence (AID 1081).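 Note: binding of the protein to compounds printed on small-molecule microarray slides.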 The note with it: small-molecule microarray binding, higher = more signal.
Experiment [8] can be described thus: FRG1 promoter luciferase signal modulators, primary screen, FRG1 inhibition for FSHD, cell-based, C2C12 myotubes, firefly/Renilla luciferase, luminescence (AID 1084). As to conditions: higher = more signal, called active from +8 up or from −8 down.
A short description of experiment [9]: binders of probe aFST on microarray, primary screen, stem cell growth factor project, biochemical, small-molecule microarray, fluorescence 635/667 (AID 1086).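 Note: score merges 667 nm fluorescence with signal-to-noise of each printed compound spot.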 The note with it: higher = more signal.
The nature of experiment [10]: binders of probe aHhip on microarray, primary screen, stem cell growth factor project, biochemical, small-molecule microarray, fluorescence 635/667 (AID 1087).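 Note: score merges spot fluorescence at 667nm with spot signal to noise ratio.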 As to conditions: higher = more signal.
For experiment [11], the system named is PRMT1 (protein arginine N-methyltransferase 1). Kind of experiment: PRMT1 binders on small-molecule microarrays, primary screen, biochemical, small-molecule microarray, 635 nm fluorescence (AID 1088).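 Note: binding of Prmt1 protein to compounds spotted on small-molecule microarray slides.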 As to conditions: small-molecule microarray binding, higher = more signal.
The nature of experiment [12]: yeast growth modulation, basal conditions, primary screen, YJM789 clinical isolate, OD600, 24 h (AID 1089).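 Note: growth of clinical yeast isolate S. cerevisiae YJM 789 seeded 1000 cells per well; test concentration not given here.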 As to conditions: S. cerevisiae YJM789 growth, higher = more signal, called active from +8 up or from −8 down.
The nature of experiment [13]: fission yeast growth modulation, primary screen, strain 972, OD600, 24 h, no modulator (AID 1090).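 Note: basal condition with compound alone and no growth modifier present; test concentration not given here.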 As to conditions: S. pombe 972 growth, higher = more signal, called active from +8 up or from −8 down.
The nature of experiment [14]: S. cerevisiae growth modulation with rapamycin, primary screen, strain BY4716, OD600, 96 h (AID 1091). Note: test concentration not given here. As to conditions: higher = more signal, called active from +8 up or from −8 down.
Experiment [15] has as its target Torsin-1A-interacting protein 2 (Homo sapiens) (UniProt Q8NFQ8). Briefly: LULL1 binders on small-molecule microarray, primary screen, cell lysate, human LULL1 lysate, 635/667 nm fluorescence (AID 1092).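 Note: probe is lysate of COS7 cells overexpressing human LULL1; score merges per-feature 667 nm fluorescence with signal-to-noise.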 As to conditions: hLULL1 lysate binding, 635 nm fluorescence, higher = more signal.
The nature of experiment [16]: E. coli growth modulation, two-sided OD650, primary screen, E. coli filamentation project, strain DRC41, 24 h (AID 1093).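 Note: MC1000 strain lacking acrAB efflux and sulA so SOS filamentation is blocked; test concentration not given here.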 As to conditions: OD650, 24 h, higher = more signal, called active from +8 up or from −8 down.
Experiment [17] in a line: small-molecule microarray binders of probe aLefty2, primary screen, biochemical, biotinylated probe, 635/667 nm fluorescence (AID 1094).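 Note: score merges spot fluorescence near 667 nm with spot signal-to-noise ratio.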 As to conditions: higher = more signal.
The test system of experiment [18] is Noggin (protein binding on small-molecule microarray). Briefly: Noggin binders on small-molecule microarray, primary screen, biochemical, 635/667 nm fluorescence (AID 1095).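 Note: score merges 667 nm feature fluorescence with signal to noise over triplicate slides.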 As to conditions: 635 nm fluorescence, higher = more signal.
Experiment [19] has as its target Neurogenic locus notch homolog protein 3 (Homo sapiens) (UniProt Q9UM47). Briefly: NOTCH3 binders on small-molecule microarray, primary screen, biochemical, 635/667 nm fluorescence (AID 1096). The note with it: NOTCH3 binding, 635 nm fluorescence, higher = more signal.
A short description of experiment [20]: small-molecule microarray binders of probe aEGFR, primary screen, biochemical, biotinylated probe, 635/667 nm fluorescence (AID 1097).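 Note: probe is a biotinylated anti-EGFR antibody binding compounds printed on slides; score combines fluorescence near 667 nm and signal to noise of each spot.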 The note with it: higher = more signal.

Calls of active or inactive are those of the source.

Chain of Neurogenic locus notch homolog protein 2 (Homo sapiens) (Q04721 whole entry, looked up, canonical isoform): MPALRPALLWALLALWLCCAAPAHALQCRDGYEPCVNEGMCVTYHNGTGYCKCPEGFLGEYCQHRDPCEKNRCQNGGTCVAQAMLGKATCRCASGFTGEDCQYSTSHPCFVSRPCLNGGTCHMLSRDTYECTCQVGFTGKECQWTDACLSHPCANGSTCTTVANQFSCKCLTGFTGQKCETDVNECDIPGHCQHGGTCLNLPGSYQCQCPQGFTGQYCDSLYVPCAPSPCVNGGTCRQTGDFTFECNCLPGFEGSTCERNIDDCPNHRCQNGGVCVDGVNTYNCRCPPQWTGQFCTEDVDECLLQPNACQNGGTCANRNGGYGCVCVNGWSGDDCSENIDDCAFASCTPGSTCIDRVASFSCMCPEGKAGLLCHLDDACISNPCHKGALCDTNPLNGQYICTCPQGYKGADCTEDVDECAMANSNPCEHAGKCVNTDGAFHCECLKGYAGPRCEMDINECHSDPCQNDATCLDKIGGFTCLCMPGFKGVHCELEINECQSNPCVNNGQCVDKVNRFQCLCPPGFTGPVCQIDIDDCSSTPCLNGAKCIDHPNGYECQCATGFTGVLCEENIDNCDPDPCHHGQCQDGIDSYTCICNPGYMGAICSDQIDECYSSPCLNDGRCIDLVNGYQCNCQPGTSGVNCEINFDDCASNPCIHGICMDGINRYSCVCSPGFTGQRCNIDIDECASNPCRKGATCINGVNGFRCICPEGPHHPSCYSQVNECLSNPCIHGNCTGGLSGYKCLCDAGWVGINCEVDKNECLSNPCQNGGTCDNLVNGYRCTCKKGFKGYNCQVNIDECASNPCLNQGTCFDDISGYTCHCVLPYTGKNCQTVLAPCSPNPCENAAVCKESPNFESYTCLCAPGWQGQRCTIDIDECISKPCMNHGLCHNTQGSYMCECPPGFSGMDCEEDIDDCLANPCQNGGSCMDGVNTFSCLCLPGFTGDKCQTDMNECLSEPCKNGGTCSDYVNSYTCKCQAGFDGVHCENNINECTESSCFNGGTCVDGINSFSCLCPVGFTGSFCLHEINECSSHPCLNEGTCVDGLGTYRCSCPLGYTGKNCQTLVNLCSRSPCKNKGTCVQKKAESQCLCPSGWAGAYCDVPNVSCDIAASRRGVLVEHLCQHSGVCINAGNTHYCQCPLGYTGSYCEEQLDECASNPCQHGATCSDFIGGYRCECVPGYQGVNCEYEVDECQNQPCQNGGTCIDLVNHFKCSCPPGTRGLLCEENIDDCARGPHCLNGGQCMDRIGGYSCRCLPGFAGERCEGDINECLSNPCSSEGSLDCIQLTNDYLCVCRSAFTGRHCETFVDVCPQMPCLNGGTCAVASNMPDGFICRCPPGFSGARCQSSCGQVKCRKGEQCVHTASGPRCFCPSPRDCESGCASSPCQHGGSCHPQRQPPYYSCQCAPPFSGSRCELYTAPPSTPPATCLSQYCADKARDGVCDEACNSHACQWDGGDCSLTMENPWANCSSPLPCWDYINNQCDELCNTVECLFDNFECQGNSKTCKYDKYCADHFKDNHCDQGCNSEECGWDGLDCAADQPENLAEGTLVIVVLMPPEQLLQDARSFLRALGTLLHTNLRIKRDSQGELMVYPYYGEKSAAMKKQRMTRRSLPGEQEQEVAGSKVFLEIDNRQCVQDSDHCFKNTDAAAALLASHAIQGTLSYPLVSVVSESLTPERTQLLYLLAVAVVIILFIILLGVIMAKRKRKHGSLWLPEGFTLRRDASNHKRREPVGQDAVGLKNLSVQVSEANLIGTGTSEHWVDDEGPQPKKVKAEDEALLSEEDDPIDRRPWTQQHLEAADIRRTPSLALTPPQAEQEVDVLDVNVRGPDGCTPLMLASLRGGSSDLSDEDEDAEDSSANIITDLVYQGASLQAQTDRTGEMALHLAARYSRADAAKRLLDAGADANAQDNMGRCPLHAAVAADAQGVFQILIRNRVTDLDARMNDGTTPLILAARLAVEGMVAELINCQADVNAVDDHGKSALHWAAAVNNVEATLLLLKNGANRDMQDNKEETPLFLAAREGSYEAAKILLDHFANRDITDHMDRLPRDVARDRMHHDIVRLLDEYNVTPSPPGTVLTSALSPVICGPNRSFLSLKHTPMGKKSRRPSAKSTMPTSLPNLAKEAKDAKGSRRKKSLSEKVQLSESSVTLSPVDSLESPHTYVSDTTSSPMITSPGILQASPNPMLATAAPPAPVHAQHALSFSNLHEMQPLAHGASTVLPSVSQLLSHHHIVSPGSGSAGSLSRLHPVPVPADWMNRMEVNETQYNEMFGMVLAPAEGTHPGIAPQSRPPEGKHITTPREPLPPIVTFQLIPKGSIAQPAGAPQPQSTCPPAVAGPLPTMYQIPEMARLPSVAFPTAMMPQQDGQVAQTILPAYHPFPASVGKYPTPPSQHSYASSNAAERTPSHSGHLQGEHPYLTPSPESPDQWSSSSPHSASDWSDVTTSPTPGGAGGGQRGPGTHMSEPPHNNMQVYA
Chain of Torsin-1A-interacting protein 2 (Homo sapiens) (Q8NFQ8 whole entry, looked up): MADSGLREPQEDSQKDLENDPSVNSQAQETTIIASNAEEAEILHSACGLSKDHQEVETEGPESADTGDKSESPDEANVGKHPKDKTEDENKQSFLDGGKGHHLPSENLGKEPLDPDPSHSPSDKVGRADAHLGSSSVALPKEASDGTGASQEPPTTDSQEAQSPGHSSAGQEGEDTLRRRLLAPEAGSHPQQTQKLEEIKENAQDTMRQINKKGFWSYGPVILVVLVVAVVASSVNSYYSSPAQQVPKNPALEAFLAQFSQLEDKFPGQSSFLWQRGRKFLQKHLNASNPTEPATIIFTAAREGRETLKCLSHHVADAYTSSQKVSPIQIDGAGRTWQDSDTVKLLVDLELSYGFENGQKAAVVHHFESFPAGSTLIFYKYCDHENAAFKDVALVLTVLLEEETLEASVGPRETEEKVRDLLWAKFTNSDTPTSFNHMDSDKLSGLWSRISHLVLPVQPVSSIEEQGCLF
Chain of Pro-neuregulin-1, membrane-bound isoform (Homo sapiens) (Q02297 whole entry, looked up, the tested form may be a part, canonical isoform): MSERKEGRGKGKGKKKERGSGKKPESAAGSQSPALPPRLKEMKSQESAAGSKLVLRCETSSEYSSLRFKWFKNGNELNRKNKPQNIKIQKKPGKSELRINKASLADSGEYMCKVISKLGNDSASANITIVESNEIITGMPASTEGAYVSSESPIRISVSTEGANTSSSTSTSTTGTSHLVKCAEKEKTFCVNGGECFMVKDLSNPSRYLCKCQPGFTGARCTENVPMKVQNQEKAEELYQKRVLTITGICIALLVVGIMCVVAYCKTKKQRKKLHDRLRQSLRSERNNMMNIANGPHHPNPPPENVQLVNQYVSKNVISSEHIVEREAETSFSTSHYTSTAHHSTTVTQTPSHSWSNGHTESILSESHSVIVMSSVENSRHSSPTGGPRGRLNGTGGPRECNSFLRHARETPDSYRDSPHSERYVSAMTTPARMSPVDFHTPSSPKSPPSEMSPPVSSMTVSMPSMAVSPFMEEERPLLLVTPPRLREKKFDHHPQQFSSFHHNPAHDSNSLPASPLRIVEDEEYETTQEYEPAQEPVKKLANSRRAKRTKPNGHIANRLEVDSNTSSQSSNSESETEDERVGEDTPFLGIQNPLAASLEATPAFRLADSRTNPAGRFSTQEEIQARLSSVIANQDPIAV

With `COC(=O)[C@@]1(Cc2ccc(OC)cc2)[C@H]2c3cc(C(=O)N(C)C)[nH]c3C[C@H]2CN1C(=O)c1ccccc1`, the composite z-score is -0.231 in experiment [1]; -0.884 in experiment [2]; 0.0992 in experiment [3]; 0.304 in [4]; 0.793 in experiment [5]; 0.882 in experiment [6]. The composite z-score in experiment [7] is 0.977; in experiment [9], 0.019; in experiment [10] it was -0.0905; in experiment [11], -0.614; in experiment [15], 0.982; in [17], 0.096. Moreover, the results for the composite z-score in experiment [18], in experiment [19] and in [20] were -0.337, 0.201 and -0.0594, respectively. The z-score was 1.04 (inactive) in experiment [8]; 0.0372 (inactive) in experiment [12]; 1.15 (inactive) in experiment [13]; 0.0745 (inactive) in experiment [14]; 0.0515 (inactive) in [16].

Turning to `C=CCOC(=O)[C@H]1[C@@H]2C(=O)O[C@@H](c3ccccc3)[C@@H](c3ccccc3)N2[C@@H](c2ccc(OCCOC(=O)[C@H]3C[C@H]4C(=O)N[C@@H](CC(C)C)C(=O)N4[C@H]3c3ccc(O)cc3)cc2)[C@]12C(=O)Nc1ccccc12`, the composite z-score was -0.109 in [1]; 1.34 in experiment [2]; -0.079 in experiment [3]; 0.868 in [4]; 1.46 in experiment [5]; 1.45 in experiment [6]. Further, the composite z-score in experiment [7] is 1.43; in [9], 0.174; in experiment [10] it was 0.213; in experiment [11], 1.53; in experiment [15], 2.42; in [17], -0.084. In addition, the composite z-score is 0.993 in [18], 1.08 in [19] and 0.11 in experiment [20]. For the same molecule, the z-score in [8] is -0.0648 (inactive); in experiment [12] it was 2.24 (inactive); in [13], 1.47 (inactive); in experiment [14], 3.92 (inactive); in experiment [16] it was 0.0375 (inactive).

As to `O=C1C2C=CC(C(O)C3CCCCC3)N(n3cnnc3)C2C(=O)N1Cc1ccccc1` (stereo not given), the composite z-score in experiment [1] was -0.0187; in experiment [2], 0.396; in [3], 0.0498; in [4] it was 0.792; in [5], 0.884; in [6] it was 1.07. Besides, the composite z-score is 1.3 in experiment [7]; 1.47 in experiment [9]; -0.299 in experiment [10]; 1.51 in experiment [11]; 3.15 in experiment [15]; 0.145 in experiment [17]. The composite z-score in [18] worked out at 0.915; in experiment [19], 1.06; in experiment [20], 0.0201. Also, the z-score in experiment [8] is 1.11 (inactive); in [12], -0.509 (inactive); in [13] it was 0.266 (inactive); in experiment [14], -0.98 (inactive); in experiment [16], 0.596 (inactive).

Take `Cc1ccc(N2C(=O)c3ccccc3[C@](C)(C(=O)NCCCN(C)C)[C@@H]2c2ccc(CO)cc2)nc1`: the composite z-score in experiment [1] was 0.908; in experiment [2] it was -0.109; in [3] it was -0.1; in [4] it was -0.436; in experiment [5] it was -0.676; in [6], -0.114. Also, the composite z-score in experiment [7] is 0.582; in [9] it was 0.423; in experiment [10] it was -0.236; in [11] it was 0.409; in [15] it was 2.93; in [17] it was -0.0405. The composite z-score was -0.817 in experiment [18], -0.681 in experiment [19] and -0.209 in experiment [20]. The z-score was 1.36 (inactive) in [8]; -0.903 (inactive) in [12]; -0.808 (inactive) in experiment [13]; -1.51 (inactive) in experiment [14]; -0.677 (inactive) in experiment [16].

For `COc1cc(CO)cc(I)c1O[C@H]1C=C(C(=O)NCCO)C[C@@H]2O[C@H]12`, the composite z-score in experiment [1] was 0.167; in experiment [2] it was 0.622; in experiment [3] it was -0.111; in experiment [4], 0.251; in [5], 0.864; in experiment [6] it was 0.366. Moreover, the composite z-score in experiment [7] was 1.46; in experiment [9] it was 0.164; in [10], -0.199; in experiment [11], 1.56; in experiment [15] it was 2.63; in experiment [17] it was 0.17. Moreover, the composite z-score in experiment [18] was determined as 2.32; in experiment [19], 1.07; in experiment [20], 0.0018. Moreover, the z-score in [8] was -1.44 (inactive); in [12] it was 0.111 (inactive); in experiment [13], -6.47 (inactive); in [14], -1.42 (inactive); in [16] it was -0.0097 (inactive).

Take `C[C@@H]1NC(=O)C([C@@H](C)OCc2ccccc2)NC(=O)[C@@]23C(=O)N[C@@H](Cc4ccccc4)C2[C@H](C)[C@@]2(C)O[C@H]2C3/C=C/C/C=C\CNC1=O` (stereo not given in full): the composite z-score in [1] is -0.439; in experiment [2], -0.328; in [3] it was -0.0578; in [4], 0.341; in [5], -0.0879; in experiment [6], 0.671. Besides, the composite z-score in [7] was 0.503; in [9], -0.502; in [10], -0.236; in [11], -0.448; in experiment [15], -0.327; in experiment [17] it was -0.205. For the same molecule, the values for the composite z-score in experiment [18], in experiment [19] and in [20] were -0.0322, 0.177 and -0.109, respectively. Moreover, the z-score in [8] is -0.116 (inactive); in experiment [12], 0.35 (inactive); in experiment [13], -0.258 (inactive); in experiment [14] it was 0.186 (inactive); in [16], -1.07 (inactive).
